Results from PubChem BioAssay AID1159580 (chemical genetic matrix, 2015).
Values joined by “and” are separate entries in the source; they are usually repeats but may differ in a detail not shown here. Equal values may be shown once. Screen size: about 5,500 compounds; about 2,000 (36%) were called active. Another 18% or so got no clear call; they are omitted. Cut-off read from the data, not from the text of the source: active = normalized growth mostly below about 0.91 (no sharp cut-off); inconclusive = no clear call, values can overlap the other calls; inactive = mostly above about 0.92. The list shows a part of the results.

Experiment: chemical genetic growth profiling, strain panel (AID 1159580);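 note: tested at 20 µM; growth read once vehicle control cultures reached saturation at 30 °C; 1 = growth at the plate median or of vehicle wells; lower values mean less growth of the strain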
Conditions: S. cerevisiae deletion strains, growth OD

Measured: normalized growth

CC(C)CCCC(C)C1CCC2C3CC[C@H]4CCCC[C@]4(C)C3CC[C@]12C (some centres not stated)
inactive: locus YAL013W, strain DEP1, active compounds read low 1.09 | locus YAL021C, strain ccr4, active compounds read low 1 | locus YAL026C, strain drs2, active compounds read low 1.02 | locus YAL030W, strain snc1, active compounds read low 1.02 | locus YBL061C, strain skt5, active compounds read low 1.02 | locus YBR009C, strain hhf1, active compounds read low 1.03 | locus YBR021W, strain FUR4, active compounds read low 1.04 | locus YBR023C, strain chs3, active compounds read low 1.02 | locus YBR171W, strain sec66, active compounds read low 1.02 | locus YBR229C, strain ROT2, active compounds read low 0.963 | locus YBR231C, strain swc5, active compounds read low 1.03 | locus YBR279W, strain paf1, active compounds read low 1.02 | locus YCL011C, strain gbp2, active compounds read low 1.02 | locus YCL016C, strain dcc1, active compounds read low 1.02 | locus YCL029C, strain bik1, active compounds read low 0.985 | locus YCL061C, strain MRC1, active compounds read low 1.02 | locus YCL069W, strain vba3, active compounds read low 1.01 | locus YCR088W, strain abp1, active compounds read low 1.01 | locus YDL005C, strain med2, active compounds read low 1.02 | locus YDL035C, strain GPR1, active compounds read low 0.971 | locus YDL040C, strain nat1, active compounds read low 1.01 | locus YDL074C, strain BRE1, active compounds read low 0.959 | locus YDL101C, strain DUN1, active compounds read low 0.952 | locus YDL134C, strain PPH21, active compounds read low 0.985 | locus YDL185W, strain tfp1, active compounds read low 0.966 | locus YDL192W, strain arf1, active compounds read low 0.983 | locus YDR001C, strain nth1, active compounds read low 1.01 | locus YDR069C, strain doa4, active compounds read low 1.05 | locus YDR101C, strain arx1, active compounds read low 0.99 | locus YDR137W, strain rgp1, active compounds read low 1 | locus YDR150W, strain NUM1, active compounds read low 0.965 | locus YDR159W, strain sac3, active compounds read low 1.04 | locus YDR162C, strain NBP2, active compounds read low 0.964 | locus YDR195W, strain ref2 1.03 | locus YDR297W, strain sur2, active compounds read low 1.02 | locus YDR318W, strain mcm21, active compounds read low 1 | locus YDR334W, strain swr1, active compounds read low 1.01 | locus YDR335W, strain msn5, active compounds read low 1.02 | locus YDR388W, active compounds read low 0.987 | locus YDR392W, strain spt3, active compounds read low 0.98 | locus YDR502C, strain sam2, active compounds read low 0.978 | locus YEL003W, strain gim4, active compounds read low 1.03 | locus YEL037C, strain rad23, active compounds read low 1.01 | locus YEL061C, strain CIN8 (second series), active compounds read low 1.01 | locus YEL061C, strain CIN8, active compounds read low 0.994 | locus YER015W, strain faa2, active compounds read low 1.02 | locus YER016W, strain bim1, active compounds read low 1.02 | locus YER110C, active compounds read low 0.988 | locus YER111C, strain swi4, active compounds read low 1.03 | locus YER155C, strain BEM2 (second series), active compounds read low 1.04 | locus YER155C, strain BEM2, active compounds read low 0.998 | locus YER167W, strain BCK2, active compounds read low 1.01 | locus YFR010W, strain ubp6, active compounds read low 1.02 | locus YGL078C, strain dbp3, active compounds read low 0.994 | locus YGL086W, strain mad1, active compounds read low 1.01 | locus YGL167C, strain pmr1, active compounds read low 1.01 | locus YGL173C, strain kem1, active compounds read low 1.02 | locus YGL227W, strain vid30, active compounds read low 1.03 | locus YGL240W, strain doc1, active compounds read low 1.05 | locus YGL248W, strain PDE1, active compounds read low 0.984 | locus YGL253W, strain hxk2, active compounds read low 1 | locus YGR078C, strain PAC10, active compounds read low 0.967 | locus YGR135W, strain pre9, active compounds read low 0.965 | locus YGR229C, strain SMI1, active compounds read low 0.979 | locus YGR252W, strain gcn5, active compounds read low 1 | locus YHR013C, strain ard1, active compounds read low 1.05 | locus YHR027C, strain rpn1, active compounds read low 1.01 | locus YHR030C, strain SLT2, active compounds read low 0.997 and 0.984 | locus YHR079C, strain IRE1 (second series), active compounds read low 1 | locus YHR079C, strain IRE1, active compounds read low 1 | locus YHR094C, strain hxt1, active compounds read low 0.988 | locus YHR129C, strain ARP1, active compounds read low 0.993 | locus YHR142W, strain chs7, active compounds read low 0.982 | locus YHR200W, strain rpn10, active compounds read low 0.978 | locus YIL066C, strain RNR3, active compounds read low 0.974 | locus YIL073C, strain SPO22, active compounds read low 1.08 | locus YIL125W, strain kgd1, active compounds read low 0.991 | locus YIR030C, strain dcg1, active compounds read low 0.987 | locus YJL092W, strain hpr5, active compounds read low 1.01 | locus YJL095W, strain BCK1 (second series), active compounds read low 1.01 | locus YJL095W, strain BCK1, active compounds read low 0.976 and 0.988 | locus YJL115W, strain asf1, active compounds read low 1.01 | locus YJL129C, strain trk1, active compounds read low 1.01 | locus YJL134W, strain LCB3, active compounds read low 0.991 | locus YJL154C, strain vps35, active compounds read low 1 | locus YJL164C, strain tpk1, active compounds read low 1.02 | locus YJL166W, strain qcr8, active compounds read low 1.02 | locus YJL168C, strain set2, active compounds read low 0.988 | locus YJL187C, strain SWE1 (second series), active compounds read low 0.966 | locus YJL187C, strain SWE1, active compounds read low 1.02 | locus YJR043C, strain POL32, active compounds read low 1.05 | locus YJR066W, strain TOR1, active compounds read low 0.931
